# Keap1-Nrf2 PPI: Keap1-Nrf2 (human) interaction inhibition; inhibition, % at 9.4 µM; AID 504523; Keap1 Kelch-Nrf2 peptide fluorescence polarization, 1536-well; Q14145; actives 0.15% (n = 340,000); in the data active means inhibition above about 12%; inconclusive means no clear call, values can overlap the other calls; inactive means below about 7.3%;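 further: human Keap1 Kelch domain with fluorescein labeled Nrf2 9mer peptide probe; 0% = neutral control wells and 100% = peptide positive control; higher means more block of Keap1 binding to Nrf2 peptide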
# RTF Ca sens inh: cardiac RTF calcium desensitization | IANBD-labeled cardiac RTF, Ca2+ fluorescence | inhibition, % at 7.15 µM | actives 0.12% (n = 340,000) | AID 493244;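 active means inhibition above the mean inhibition of all tested compounds plus 3 SD, cut at about 17% in these data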;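 further: assay run at fixed EC70 calcium of 1.6 mM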
# LANA DNA inh: KSHV C-LANA DNA binding inhibition; inhibition, % at 9 µM; MBP-C-LANA/FAM-LBS DNA binding, fluorescence polarization; actives 0.078% (n = 340,000); AID 504423;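 active means highest replicate inhibition at or above 60% at 9 µM, even if other replicates fall short; inactive means all replicates below 60% inhibition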;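 further: 0% = neutral control wells and 100% = 4 µM acridine orange control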
# LANA-H2A inh: blocks KSHV LANA binding to histone H2A/H2B; AID 2629; inhibition, % (concentration not given with the values); actives 0.6% (n = 320,000); Q9QR71; cell-free LANA-H2A/H2B peptide, fluorescence polarization; in the data active means inhibition mostly above about 10%, no sharp cut-off; inactive means mostly below about 6.7%
# Target sequence (Q9QR71 whole entry, looked up): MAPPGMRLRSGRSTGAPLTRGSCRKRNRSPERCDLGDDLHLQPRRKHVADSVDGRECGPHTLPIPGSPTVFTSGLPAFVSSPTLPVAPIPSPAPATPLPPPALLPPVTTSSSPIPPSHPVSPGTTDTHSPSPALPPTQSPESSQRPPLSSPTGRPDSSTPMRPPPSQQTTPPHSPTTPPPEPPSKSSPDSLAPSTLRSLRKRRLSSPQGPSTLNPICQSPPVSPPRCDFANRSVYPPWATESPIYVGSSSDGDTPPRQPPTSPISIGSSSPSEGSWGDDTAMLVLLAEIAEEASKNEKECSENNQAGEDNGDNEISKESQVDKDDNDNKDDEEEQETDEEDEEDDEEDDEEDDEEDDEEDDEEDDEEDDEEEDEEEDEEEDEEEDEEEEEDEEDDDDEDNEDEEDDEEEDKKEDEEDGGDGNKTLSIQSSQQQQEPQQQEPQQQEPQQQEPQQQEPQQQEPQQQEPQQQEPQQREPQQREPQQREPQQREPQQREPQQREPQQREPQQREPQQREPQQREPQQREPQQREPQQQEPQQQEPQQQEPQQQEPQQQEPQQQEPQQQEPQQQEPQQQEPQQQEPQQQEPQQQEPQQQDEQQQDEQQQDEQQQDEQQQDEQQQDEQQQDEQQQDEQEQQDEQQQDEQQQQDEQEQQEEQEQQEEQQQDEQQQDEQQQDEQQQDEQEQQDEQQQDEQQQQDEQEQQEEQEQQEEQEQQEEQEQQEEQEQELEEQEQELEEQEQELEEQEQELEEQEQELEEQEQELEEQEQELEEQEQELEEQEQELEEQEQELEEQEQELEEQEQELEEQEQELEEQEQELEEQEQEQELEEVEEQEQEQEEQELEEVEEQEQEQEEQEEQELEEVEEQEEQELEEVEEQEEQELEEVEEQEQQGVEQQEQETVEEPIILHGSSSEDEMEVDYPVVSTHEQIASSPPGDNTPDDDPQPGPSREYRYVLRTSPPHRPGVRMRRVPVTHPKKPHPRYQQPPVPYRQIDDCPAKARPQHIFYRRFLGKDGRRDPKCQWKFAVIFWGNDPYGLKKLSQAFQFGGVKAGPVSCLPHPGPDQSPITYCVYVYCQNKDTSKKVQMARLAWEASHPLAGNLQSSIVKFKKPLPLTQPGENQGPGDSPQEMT
# RTF Ca sens act: cardiac RTF calcium sensitization; IANBD-labeled TnC RTF fluorescence at EC20 calcium; 0% EC20 calcium, 100% full calcium; activation, % at 7.2 µM; actives 0.24% (n = 340,000); AID 493008;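 active means activation above the mean over all tested compounds plus 3 SD, cut at about 30% in these data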;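 further: rise in fluorescence read as greater calcium sensitivity of cardiac thin filaments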
# The depositor's hits bear a star; ? = inconclusive; . = no result given; + = active, no number. Only some compounds are listed: those with a hit (about 0.98% of all), similar ones and a draw of the others.
SMILES,Keap1-Nrf2 PPI,RTF Ca sens inh,LANA DNA inh,LANA-H2A inh,RTF Ca sens act
CCOc1ccc(NC(=O)/C(C#N)=C/c2ccc(N3CCCC3)c(C)c2)cc1,-5.6,-50.6,1.8,-6.2,67.1*
CCOC(=O)c1c(S(=O)(=O)NCC(=O)Nc2ccc(F)cc2)c(C)n(C)c1C,-4.0,2.0,-0.2,2.2,-9.3
CCOC(=O)C1C(=O)CC(C)(O)C(C(=O)OCC)C1/C=C/c1ccccc1 (stereo not given),-3.1,-6.3,-1.7,81.5*,-0.1
O=C(NCCO)c1ccc2nc(-c3ccco3)c(-c3ccco3)nc2c1,-3.3,3.0,34.2,-2.4,-11.1
COc1ccc(N=Cc2sc(O)c3ccccc23)cc1,-32.2,-145.4,-1.6,-14.8,79.3*
O=[N+]([O-])c1ccc(Sc2cccc[n+]2[O-])c2nonc12,19.6*,-6.2,19.1,.,5.5
CN(C)S(=O)(=O)c1ccc(C(=O)NCc2cccs2)cc1,-2.1,-3.2,-0.2,3.6,-3.4
Cc1ccc2nc(-c3ccc(SCC(=O)Nc4ccc5c(c4)OCCO5)nc3)[nH]c2c1,-3.8,-0.2,0.5,4.2,-3.0
NC(=O)Cn1c(O)c(N=NC(=O)CNC(=O)/C=C/c2ccccc2)c2ccccc21,-0.7,-2.7,-0.7,23.2*,-4.4
O=C(NCc1ccco1)c1cccc2c1C(=O)c1ccc(N3CCC(Cc4ccccc4)CC3)cc1S2(=O)=O,-2.8,-196.8,10.2,-0.6,117.3*
O=C(C1=NN(c2ccccc2)C2C(=O)N(c3cccc(Cl)c3)C(=O)C12)c1ccccc1 (stereo not given),?,-27.5,60.5*,16.7,46.7*
C/C(=N/NC(=O)c1cc(O)c(O)c(O)c1)c1ccc([N+](=O)[O-])cc1,-1.7,-3.5,75.7*,.,-0.5
O=[N+]([O-])c1ccc(N2CCN(S(=O)(=O)c3ccc4ccccc4c3)CC2)cc1NCC1CCCO1 (stereo not given),1.9,3.6,0.1,5.1,-5.9
CC1=C(C(N)=O)C(c2ccccc2F)n2nc(CCCO)nc2N1 (stereo not given),-5.5,-7.1,-1.5,-1.3,4.0
COc1ccccc1CN1C[C@@H]2C[C@@H](c3ccc(C)cc3)N3CCC[C@@]23C1=O,-5.6,-17.0,2.2,-5.3,5.3
COc1ccc(NC(=O)CCC(=O)N2CCC(c3ccccc3)=N2)cc1S(=O)(=O)N1CCCCC1,-3.0,-8.7,0.2,.,0.1
Cc1ccc(CN(C)S(=O)(=O)c2c(C)noc2/C=C/N(C)C)cc1,-4.2,-8.7,-1.6,1.6,3.0
C=CCN(CC=C)c1ncnc2[nH]ncc12,-1.8,-7.1,-0.1,.,1.1
N#C/C(=C\c1ccc(N2CCOCC2)o1)C(=O)Nc1ccc(O)cc1,-221.6,.,-63.5,-50.5,.
COc1cccc(/C=C(/C#N)c2nc3ccccc3[nH]2)c1OC(C)C(=O)O (stereo not given),2.8,-0.7,-1.8,-2.9,34.7*
O=C(CSc1nnnn1-c1cccc2ccccc12)Nc1ccc(N2CCOCC2)c(Cl)c1,-3.7,-6.4,-0.1,15.2*,7.5
Cc1ccc(CSc2nnc(SCC(=O)N/N=C/C=C/c3ccco3)s2)cc1,-2.4,3.1,1.9,-1.3,0.8
Cc1ccc(C2=NN(CC(=O)NCCN(CC(C)C)CC(C)C)C(=O)CC2)cc1,-7.2,-7.8,3.0,15.1*,1.7
CC(OC(=O)/C(C#N)=C/c1ccc(N(C)C)cc1)C(=O)N(C)c1ccccc1 (stereo not given),0.5,-31.5,24.6,-3.5,30.4*
O=C(Nc1ccccc1F)c1coc(=O)c(Br)c1,3.9,-2.4,87.3*,-2.5,-2.1
SMILES,Keap1-Nrf2 PPI,RTF Ca sens inh,LANA DNA inh,LANA-H2A inh,RTF Ca sens act
c1nnc(NC2=NCCC2)s1,-0.5,6.4,-1.2,-3.2,3.8
Cc1ccc(-c2cc(N)nc(-c3ccccc3)c2)cc1,-1.0,-2.6,0.1,31.3*,-4.0
CC(=O)c1ccc(S(=O)(=O)N(C)CCCC(=O)N(C)Cc2c(F)cccc2Cl)cc1,-7.2,-12.2,-0.6,57.6*,-3.6
O=C(CC1(O)C(=O)c2ccccc2C1=O)c1ccccc1,-2.1,-20.8,0.5,16.8,-6.2
O=C(CSc1nnc(-c2ccccc2Br)o1)N1CCOCC1,-0.1,-23.7,0.7,20.3*,-2.9
CC(=O)NCCc1ccc(C(=O)COC(=O)C2CCCCC2)cc1,-5.6,-3.1,-2.1,4.4,-1.5
N#C/C(=C/c1ccc(N2CCOCC2)o1)C(=O)NC1CCCCC1,-119.8,-65.8,-31.0,-28.7,50.4*
CCOC(=O)c1cc(OC(=O)c2ccccc2Br)n(-c2ccccc2)n1,-4.5,-6.9,-1.4,17.3*,10.0
COc1ccc(CCN2C(=NC(=O)CC(C)C)SC3CS(=O)(=O)CC32)cc1OC (stereo not given),-2.1,-1.7,-1.0,22.1*,-1.9
CCOC(=O)C1CCN(C(=O)c2ccc(NS(=O)(=O)c3ccc4[nH]c(=O)[nH]c4c3)cc2)CC1,2.1,4.8,0.5,.,-1.1
O=C(CN1C(=O)NC2(CCCC2)C1=O)OCCOc1ccc(Cl)cc1Cl,-1.8,9.8,-1.4,.,-9.2
COC(=O)[C@H](C)NC(=O)c1cc2c(cn1)[nH]c1ccccc12,3.2,-1.4,1.2,-0.6,32.0*
Cc1ccc(N(C(=O)c2csnn2)C(C(=O)NC2CCCC2)c2ccccn2)cc1 (stereo not given),-1.5,-3.3,0.9,-2.6,0.5
Cc1ccccc1Nc1nnc(SCc2cc([N+](=O)[O-])cc3c2OCOC3)s1,0.2,-4.8,0.1,23.9*,5.7
Cc1ccc(NC(=O)CCNS(=O)(=O)c2ccc(Br)cc2)cc1S(=O)(=O)N1CCOCC1,0.3,-14.9,0.1,3.4,-7.8
Cn1c(SCC(=O)Nc2ccc(N3CCOCC3)c(Cl)c2)nnc1-c1ccccc1,.,.,.,40.3*,.
CCCCN(CC)S(=O)(=O)c1ccc2c(c1)n(C)c(=O)c(=O)n2C,-3.0,-4.0,-0.7,0.7,-1.2
O=C(CSc1ccccn1)N1CCc2ccccc21,0.1,1.3,1.9,-1.0,-4.9
CCOC(=O)c1ccccc1NC(=O)C1CC(=O)N(C2CCCCC2)C1 (stereo not given),-6.7,5.8,0.9,-5.9,3.1
O=S(=O)(O)c1cccc2cccc(Nc3ccccc3)c12,4.0,-9.7,96.4*,3.2,1.9
CCOC(=O)C1CCCN(C(=O)CN2CCN(Cc3ccc(Cl)cc3)C2=O)C1 (stereo not given),.,.,.,3.6,.
CCOc1ccc(N(CC(=O)Nc2cccc(N(C)S(C)(=O)=O)c2)S(=O)(=O)c2ccccc2)cc1,-4.7,15.2,-0.7,24.8*,4.2
Cc1ccccc1NC(=S)NCCc1ccc(S(N)(=O)=O)cc1,-2.5,-2.5,0.9,-5.5,7.1
O=C(CCc1nnc(CCC2CCCCC2)o1)NCCn1cccn1,-1.6,0.0,2.5,15.3*,0.2
COC(CNC(=O)C(=O)NCC1OCCN1C(=O)c1ccc(Cl)cc1)OC (stereo not given),2.0,-6.8,-2.4,11.2*,-1.1
NS(=O)(=O)c1cccc(NC(=O)COc2ncnc3c2cnn3-c2ccccc2)c1,2.5,-14.5,2.8,130.7*,7.3
Cc1onc(-c2ccccc2)c1C(=O)N1CCN(c2ncccc2C(F)(F)F)CC1,-4.1,-2.3,-4.5,-0.7,3.7
C=CCN(C(=O)Cn1c(C(=O)OC)cc2oc(C)cc21)c1ccccc1,-0.8,-29.1,-1.6,-2.1,6.6
